# Measured values as given in PubChem BioAssay (EPA / NIEHS).
# The source made the active and inactive calls. The calls were made as follows, unless noted: active = hit-call score of the fitted dose curve at least 0.9, where 1 is the maximum; inactive = score below 0.9.
# How the values were obtained:
# [1] = Tanguay_ZF_120hpf_MO24: Oregon State University Tanguay Lab 24 Hour Post-fertilization zebrafish Assay for Mortality (AID 2284389)
# Summary of the method: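 Embryo death at 24 hpf was recorded as present or absent in Tropical 5D zebrafish, dechorionated at 4 hpf and dosed statically from 6 hpf (28C, 0.64% DMSO); 5 uM trimethyltin chloride served as positive control.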
# [2] = Tanguay_ZF_120hpf_DP24: Oregon State University Tanguay Lab 24 Hour Post-fertilization zebrafish Assay for Delayed Development (AID 2284390)
# Summary of the method: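 Scored at 24 hpf as a binary present/absent call of delayed development by brightfield, with dead embryos not assessed. Embryos (5D wild type, chorion removed with pronase at 4 hpf) dosed statically from 6 hpf at 28 C in 0.64% DMSO.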
# [3] = Tanguay_ZF_120hpf_CRAN: Oregon State University Tanguay Lab 120 Hour Post-fertilization zebrafish Assay for Craniofacial Malformation (AID 2284397)
# Summary of the method: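 Scoring of craniofacial malformation as a binary endpoint was done at 120 hpf by brightfield microscopy and was not done in dead embryos. Exposure was static, starting at 6 hpf, in dechorionated wild-type embryos held singly at 28C with 0.64% DMSO final.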
# [4] = Tanguay_ZF_120hpf_AXIS: Oregon State University Tanguay Lab 120 Hour Post-fertilization zebrafish Assay for Axial Malformation (AID 2284398)
# Summary of the method: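 Scoring was binary (present or absent) for body-axis defects, judged by brightfield imaging at 120 hpf in surviving larvae. Exposure was static at 28C from 6 hpf in chorion-free 5D wild-type embryos, with 0.64% DMSO vehicle.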
# [5] = Tanguay_ZF_120hpf_EDEM: Oregon State University Tanguay Lab 120 Hour Post-fertilization zebrafish Assay for Edema Malformation (AID 2284400)
# Summary of the method: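 Edema recorded as a binary endpoint under brightfield at 120 hpf, excluding embryos that died. Exposure was static, sealed, 28C, from 6 hpf in dechorionated wild-type larvae, final DMSO 0.64%, DMSO as baseline.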
# [6] = Tanguay_ZF_120hpf_BRN: Oregon State University Tanguay Lab 120 Hour Post-fertilization zebrafish Assay for Brain Region Malformation (AID 2284402)
# Summary of the method: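 Binary brightfield scoring of brain malformation at 120 hpf in 5D wild-type larvae, chorion removed with pronase at 4 hpf. Static exposure began at 6 hpf, 28C, sealed plates, DMSO 0.64% (vol/vol) as vehicle baseline.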
# [7] = Tanguay_ZF_120hpf_TCHR: Oregon State University Tanguay Lab 120 Hour Post-fertilization zebrafish Assay for Touch Responsive (AID 2284403)
# Summary of the method: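 Binary touch-response calls are made at 120 hpf in 5D wild-type zebrafish larvae. These larvae were dechorionated with pronase and exposed singly from 6 hpf in sealed, dark plates at 28 °C with 0.64% DMSO final; dead embryos are excluded.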
# [8] = CCTE_Padilla_ZF_Score.Craniofacial: CCTE's 144 Hour Post-fertilization zebrafish Assay Score for Craniofacial Malformation, Padilla Lab (AID 2284405)
# Summary of the method: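 Craniofacial defects were scored at 6 dpf by two blinded observers using stereomicroscopy. Exposure of wild-type embryos began at 6–8 hpf in sealed wells of 10% Hanks' solution at 26C, with chemical removed by rinsing at 5 dpf.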
# [9] = CCTE_Padilla_ZF_Score.Edema: CCTE's 144 Hour Post-fertilization zebrafish Assay Score for Edema Malformation, Padilla Lab (AID 2284406)
# Summary of the method: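 Edema scored at 6 dpf by two blinded observers under a stereo microscope, in single outbred wild-type larvae exposed from 6-8 hpf in sealed wells (Hanks', 26C, 14:10 h light) and chemical-free after a 5 dpf rinse.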
# SERPINA7 (gene 6906) = experiment: CCTE_GLTED_hTBG: CCTE's human Thyroxine-binding Globulin (TBG) Inhibition Assay, Great Lakes Toxicology and Ecology Division (GLTED) Lab (AID 2284343; active = hit-call score of the fitted dose curve at least 0.9, where 1 is the maximum;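 also: active chemicals lower fluorescence versus DMSO baseline by displacing probe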)
# Summary of the method: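 Human thyroxine-binding globulin was exposed to each chemical for 2 hours, during which the ANSA probe could be displaced. Fluorescence was then measured at 380/475 nm, and loss of signal was analysed relative to DMSO.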
smiles,measurement,setting,value
OCCCC(F)(F)C(F)(F)C(F)(F)C(F)(F)C(F)(F)C(F)(F)C(F)(F)C(F)(F)F,outcome,[1],inactive
same,outcome,[2],inactive
same,outcome,[3],inactive
same,outcome,[4],inactive
same,outcome,[5],inactive
same,outcome,[6],inactive
same,outcome,[7],inactive
same,outcome,[8],inactive
same,outcome,[9],inactive
O=C(O)C(F)(F)OC(F)(F)C(F)(F)OC(F)(F)C(F)(F)OC(F)(F)F,AC50,SERPINA7 (gene 6906),18.6 µM (active)
same,outcome,[8],inactive
same,outcome,[9],inactive
OCC(O)CC(F)(F)C(F)(F)C(F)(F)C(F)(F)F (configuration not stated),outcome,[1],inactive
same,outcome,[2],inactive
same,outcome,[3],inactive
same,outcome,[4],inactive
same,outcome,[5],inactive
same,outcome,[6],inactive
same,outcome,[7],inactive
same,outcome,[8],inactive
same,outcome,[9],inactive
O=S(=O)(O)CCC(F)(F)C(F)(F)C(F)(F)C(F)(F)C(F)(F)C(F)(F)C(F)(F)C(F)(F)F,outcome,[1],inactive
same,AC50,[2],79.2 µM (active)
same,AC50,[3],89.2 µM (active)
same,outcome,[4],inactive
same,outcome,[5],inactive
same,outcome,[6],inactive
same,outcome,[7],inactive
same,outcome,[8],inactive
same,outcome,[9],inactive
CCc1cc(Cc2cc(CC)c(N)c(CC)c2)cc(CC)c1N,AC50,SERPINA7 (gene 6906),8.5 µM (active)
O=C(O)CCC(F)(F)C(F)(F)C(F)(F)C(F)(F)C(F)(F)C(F)(F)C(F)(F)F,outcome,[1],inactive
same,outcome,[2],inactive
same,outcome,[3],inactive
same,outcome,[4],inactive
same,outcome,[5],inactive
same,outcome,[6],inactive
same,outcome,[7],inactive
same,outcome,[8],inactive
same,outcome,[9],inactive
O=C(c1ccccc1)c1ccc(O)cc1O,AC50,SERPINA7 (gene 6906),9.12 µM (active)
O=C(O)C(F)(F)C(F)(F)C(F)(F)OC(F)(C(F)(F)F)C(F)(F)F,outcome,[1],inactive
same,outcome,[2],inactive
same,outcome,[3],inactive
same,outcome,[4],inactive
same,outcome,[5],inactive
same,outcome,[6],inactive
same,outcome,[7],inactive
same,outcome,[8],inactive
same,outcome,[9],inactive
CO[Si](C)(CCC(F)(F)C(F)(F)C(F)(F)C(F)(F)C(F)(F)C(F)(F)F)OC,outcome,[1],inactive
same,outcome,[2],inactive
same,outcome,[3],inactive
same,outcome,[4],inactive
same,outcome,[5],inactive
same,outcome,[6],inactive
same,outcome,[7],inactive
same,outcome,[8],inactive
same,outcome,[9],inactive
CCC(Cc1c(I)cc(I)c(N)c1I)C(=O)O (configuration not stated),AC50,SERPINA7 (gene 6906),43.1 µM (active)
COC(F)(C(F)F)C(F)(F)F (configuration not stated),outcome,[1],inactive
same,outcome,[2],inactive
same,outcome,[3],inactive
same,outcome,[4],inactive
same,outcome,[5],inactive
same,outcome,[6],inactive
same,outcome,[7],inactive
same,outcome,[8],inactive
same,outcome,[9],inactive
C=CC(=O)OCC(F)(F)C(F)(F)C(F)(F)C(F)(F)C(F)(F)C(F)(F)C(F)(F)C(F)F,outcome,[1],inactive
same,outcome,[2],inactive
same,outcome,[3],inactive
same,outcome,[4],inactive
same,outcome,[5],inactive
same,outcome,[6],inactive
same,outcome,[7],inactive
same,outcome,[8],inactive
same,outcome,[9],inactive
CCCCCCCCCc1ccc(OCCO)cc1,AC50,SERPINA7 (gene 6906),50 µM (active)
CCCCCCCC/C=C\CCCCCCCC(=O)N(C)CC(=O)O,AC50,SERPINA7 (gene 6906),5.56 µM (active)
CNS(=O)(=O)C(F)(F)C(F)(F)C(F)(F)C(F)(F)C(F)(F)C(F)(F)C(F)(F)C(F)(F)F,outcome,[1],inactive
same,outcome,[2],inactive
same,outcome,[3],inactive
same,outcome,[4],inactive
same,AC50,[5],47.8 µM (active)
same,outcome,[6],inactive
same,outcome,[7],inactive
same,AC50,[8],85.1 µM (active)
same,AC50,[9],20.7 µM (active)
FC(F)(F)C(F)(F)C(F)(F)C(F)(F)C(F)(F)C(F)(F)CC[Si](Cl)(Cl)Cl,outcome,[1],inactive
same,outcome,[2],inactive
same,outcome,[3],inactive
same,outcome,[4],inactive
same,outcome,[5],inactive
same,outcome,[6],inactive
same,outcome,[7],inactive
CCN=C1C=CC(=C(c2ccc(N(CC)CC)cc2)c2ccc(N(CC)CC)cc2)c2ccccc21,AC50,SERPINA7 (gene 6906),4.51 µM (active)
NS(=O)(=O)C(F)(F)C(F)(F)C(F)(F)C(F)(F)C(F)(F)C(F)(F)F,outcome,[1],inactive
same,AC50,[2],57.6 µM (active)
same,outcome,[3],inactive
same,outcome,[4],inactive
same,outcome,[5],inactive
same,outcome,[6],inactive
same,outcome,[7],inactive
same,AC50,[8],2.66 µM (active)
same,AC50,[9],2.27 µM (active)
CN(C(=O)C(F)(F)C(F)(F)C(F)(F)F)[Si](C)(C)C,outcome,[1],inactive
same,outcome,[2],inactive
same,outcome,[3],inactive
same,outcome,[4],inactive
same,outcome,[5],inactive
same,outcome,[6],inactive
same,outcome,[7],inactive
same,outcome,[8],inactive
same,outcome,[9],inactive
NC(O)(C(F)(F)F)C(F)(F)F,outcome,[1],inactive
same,outcome,[2],inactive
same,outcome,[3],inactive
same,outcome,[4],inactive
same,outcome,[5],inactive
same,outcome,[6],inactive
same,outcome,[7],inactive
same,outcome,[8],inactive
same,outcome,[9],inactive
OCC(F)(F)C(F)(F)C(F)(F)CO,outcome,[1],inactive
same,outcome,[2],inactive
same,outcome,[3],inactive
same,outcome,[4],inactive
same,outcome,[5],inactive
same,outcome,[6],inactive
same,outcome,[7],inactive
same,outcome,[8],inactive
same,outcome,[9],inactive
O=C(O)C(F)(F)C(F)(F)C(F)(F)C(F)(F)C(F)(F)C(F)(F)C(F)F,AC50,SERPINA7 (gene 6906),26.5 µM (active)
same,outcome,[8],inactive
same,outcome,[9],inactive
C=CC(=O)OCCC(F)(F)C(F)(F)C(F)(F)C(F)(F)F,outcome,[1],inactive
same,outcome,[2],inactive
same,outcome,[3],inactive
same,outcome,[4],inactive
same,outcome,[5],inactive
same,outcome,[6],inactive
same,outcome,[7],inactive
same,outcome,[8],inactive
same,outcome,[9],inactive
FC(F)(F)C(F)(F)C(F)(F)C(F)(F)C(F)(F)C(F)(F)C(F)(F)CCI,outcome,[1],inactive
same,outcome,[2],inactive
same,outcome,[3],inactive
same,outcome,[4],inactive
same,outcome,[5],inactive
same,outcome,[6],inactive
same,outcome,[7],inactive
same,outcome,[8],inactive
same,outcome,[9],inactive
NC(=O)C(F)(F)C(F)(F)C(F)(F)C(F)F,outcome,[1],inactive
same,outcome,[2],inactive
same,outcome,[3],inactive
same,outcome,[4],inactive
same,outcome,[5],inactive
same,outcome,[6],inactive
same,outcome,[7],inactive
same,outcome,[8],inactive
same,outcome,[9],inactive
NC(=O)C(F)(F)C(F)(F)C(F)(F)C(F)(F)C(N)=O,outcome,[1],inactive
same,outcome,[2],inactive
same,outcome,[3],inactive
same,outcome,[4],inactive
same,outcome,[5],inactive
same,outcome,[6],inactive
same,outcome,[7],inactive
same,outcome,[8],inactive
same,outcome,[9],inactive
